What all share (conditions): n = 1
Assay [1] concerns TNIK.
The subject of assay [2] is TNK1.
The subject of assay [3] is TNK2.
Assay [4] relates to TNNI3K.
The subject of assay [5] is T1, TRKA.
T1 construct: gene NTRK1

Assay [6] deals with TRKB.
Assay [7] concerns T2, TRKC.
T2 construct: gene NTRK3

In assay [8] the test system is TRPM6.
The test system of assay [9] is TSSK1B.
Assay [10] has as its system TSSK3.
Setting [11] is: concentration: 1 μM, replicates: in singlicate.

Like-named read-outs stand apart in the source and are kept apart here.
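Further: KINOMEscan kinase panel screen.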

As for `Cc1nnc(-c2ccc3occ(-c4ccc(S(C)=O)cc4)c3c2)[nH]1` (stereo not drawn), the “%Inh” value was 5% in assay [1] (setting [11]); 0% in [2] (setting [11]); 0% in assay [3] (setting [11]); 15% in assay [4] (setting [11]); 28% in assay [5] (setting [11]); 0% in assay [6] (setting [11]). Also, the “%Inh” value turned out to be 43% in assay [7] (setting [11]), 1% in assay [8] (setting [11]), 0% in [9] (setting [11]) and 2% in assay [10] (setting [11]).

In the case of `Cc1ccc(-c2cc(-c3c[nH]nc3-c3ccccn3)ccn2)cc1` [GW684088], the “%Inh” value is reported as 90.2% in assay [1] (setting [11]); 19% in assay [2] (setting [11]); 12% in assay [3] (setting [11]); 0% in assay [4] (setting [11]); 18% in [5] (setting [11]); 22% in assay [6] (setting [11]). For the same molecule, the “%Inh” value in assay [7] (setting [11]) is listed as 40%; in assay [8] (setting [11]) it was 0%; in assay [9] (setting [11]), 0%; in assay [10] (setting [11]), 10%.

`O=C(Nc1n[nH]c2nc(-c3nccs3)c(Br)cc12)C1CC1` [SB-742251]: the “%Inh” value is 0% in [1] (setting [11]); 0% in assay [2] (setting [11]); 16% in assay [3] (setting [11]); 4% in assay [4] (setting [11]); 59% in assay [5] (setting [11]); 62% in assay [6] (setting [11]). Further, the “%Inh” value worked out at 66% in assay [7] (setting [11]), 0% in [8] (setting [11]), 0% in assay [9] (setting [11]) and 15% in assay [10] (setting [11]).

Regarding `CS(=O)(=O)c1ccc(-c2nc3n(c2-c2ccncc2)CCC3)cc1` [SKF-105942], the “%Inh” value in assay [1] (setting [11]) amounted to 0%; in assay [2] (setting [11]) it was 0%; in assay [3] (setting [11]), 42%; in [4] (setting [11]), 19%; in [5] (setting [11]), 0%; in assay [6] (setting [11]) it was 0%. In addition, the “%Inh” value in assay [7] (setting [11]) is listed as 0%; in [8] (setting [11]), 0%; in assay [9] (setting [11]), 100%; in assay [10] (setting [11]), 6%.

In the case of `Cc1cccc(-c2nc(Nc3ccncc3)c3ccccc3n2)n1` [GW855857], the “%Inh” value in assay [1] (setting [11]) was determined as 29%; in assay [2] (setting [11]) it was 39%; in assay [3] (setting [11]), 0%; in assay [4] (setting [11]) it was 20%; in assay [5] (setting [11]), 0%; in assay [6] (setting [11]), 0%. The “%Inh” value in assay [7] (setting [11]), in assay [8] (setting [11]), in assay [9] (setting [11]) and in assay [10] (setting [11]) was 0% in each case.

Regarding `Cc1ccc(NC(=O)Nc2cccc(C(F)(F)F)c2)cc1` [GSK955403], the “%Inh” value in [1] (1 µM) is reported as 3%; in assay [2] (1 µM), 17%; in assay [3] (1 µM), 2%; in assay [4] (1 µM), 0%; in [5] (1 µM) it was 0%; in assay [6] (1 µM) it was 0%. In addition, the “%Inh” value in assay [7] (1 µM) was found to be 0%; in assay [8] (1 µM), 0%; in assay [9] (1 µM), 0%; in [10] (1 µM), 8%.

With `Cc1cc(-c2ccc3c(c2)CC[C@@H](N[C@@H](C)c2ccccc2)C3)cnc1N.Cl` [GW412617], the “%Inh” value in [1] (setting [11]) is on record as 45%; in [2] (setting [11]), 0%; in assay [3] (setting [11]), 12%; in assay [4] (setting [11]), 27%; in [5] (setting [11]), 82%; in assay [6] (setting [11]), 10%. In addition, the “%Inh” value stood at 8% in assay [7] (setting [11]), 16% in [8] (setting [11]), 37% in [9] (setting [11]) and 19% in assay [10] (setting [11]).

With `CCCc1ccc(S(=O)(=O)NC2CCN(c3ccnc(Nc4ccc(F)cc4)n3)C2)cc1` (stereo not drawn) [GSK1379715], the “%Inh” value came to 0% in assay [1] (setting [11]); 0% in [2] (setting [11]); 26% in assay [3] (setting [11]); 13% in assay [4] (setting [11]); 0% in assay [5] (setting [11]); 0% in assay [6] (setting [11]). The “%Inh” value in [7] (setting [11]) worked out at 28%; in [8] (setting [11]) it was 0%; in assay [9] (setting [11]), 100%; in assay [10] (setting [11]), 15%.

With `Cl.O=C(Nc1cccc(-c2nn3ncccc3c2-c2ccnc(Nc3cccnc3)n2)c1)c1c(F)cccc1F` [GSK312879], the “%Inh” value amounted to 1% in assay [1] (setting [11]); 49% in assay [2] (setting [11]); 13% in assay [3] (setting [11]); 0% in assay [4] (setting [11]); 0% in [5] (setting [11]); 30% in assay [6] (setting [11]). For the same molecule, the “%Inh” value in assay [7] (setting [11]) turned out to be 7%; in [8] (setting [11]), 28%; in [9] (setting [11]) it was 27%; in [10] (setting [11]) it was 9%.

For `Cc1ccc(C(=O)Nc2ccc(Nc3ccnc4cc(-c5ccccn5)ccc34)cc2O)cc1.Cl` [GW440146], the “%Inh” value in [1] (setting [11]) is reported as 0%; in assay [2] (setting [11]), 45%; in [3] (setting [11]), 95.3%; in [4] (setting [11]), 0%; in assay [5] (setting [11]), 7%; in assay [6] (setting [11]), 0%. The “%Inh” value in assay [7] (setting [11]) is 34%; in [8] (setting [11]) it was 57%; in assay [9] (setting [11]), 34%; in [10] (setting [11]), 13%.

In the case of `Cc1cccc(-c2cc(Nc3ccncc3)c3ccccc3n2)n1` [GSK223675], the “%Inh” value in [1] (setting [11]), in assay [2] (setting [11]), in assay [3] (setting [11]), in [4] (setting [11]), in assay [5] (setting [11]) and in [6] (setting [11]) was 0% each time. Besides, the “%Inh” value in assay [7] (setting [11]) is recorded as 0%; in assay [8] (setting [11]), 0%; in [9] (setting [11]) it was 0%; in assay [10] (setting [11]) it was 11%.

As to `COc1cc2ncn(-c3cc(OCC4CCCO4)c(C(N)=O)s3)c2cc1OC` (stereo not drawn) [GSK204607], the “%Inh” value in assay [1] (setting [11]) is given as 27%; in assay [2] (setting [11]) it was 0%; in assay [3] (setting [11]) it was 17%; in assay [4] (setting [11]), 0%; in assay [5] (setting [11]) it was 15%; in assay [6] (setting [11]) it was 0%. The “%Inh” value in assay [7] (setting [11]) was 0%; in assay [8] (setting [11]), 0%; in [9] (setting [11]), 0%; in assay [10] (setting [11]), 10%.

Consider `COC(=O)c1c(-c2ccccc2)c2cc(C(=O)O)ccc2c(=O)n1Cc1ccccc1`, for which the “%Inh” value in assay [1] (setting [11]), in assay [2] (setting [11]), in [3] (setting [11]), in assay [4] (setting [11]), in assay [5] (setting [11]) and in assay [6] (setting [11]) was 0% each time. The “%Inh” value in [7] (setting [11]) was found to be 11%; in [8] (setting [11]), 0%; in [9] (setting [11]), 0%; in assay [10] (setting [11]), 0%.

For the molecule `Fc1cc(Cl)ccc1Nc1ccnc2cc(I)ccc12` [GW551191], the “%Inh” value in assay [1] (setting [11]) came out at 31%; in [2] (setting [11]), 6%; in assay [3] (setting [11]), 10%; in assay [4] (setting [11]), 15%; in [5] (setting [11]), 0%; in assay [6] (setting [11]) it was 37%. For the same molecule, the “%Inh” value was determined as 24% in assay [7] (setting [11]), 0% in assay [8] (setting [11]), 32% in assay [9] (setting [11]) and 3% in assay [10] (setting [11]).

For `Cc1cc(NCC(c2ccccc2)c2ccccc2)nc(NCc2ccc(C(F)(F)F)cc2)n1` [GW497681], the “%Inh” value in assay [1] (setting [11]) is 0%; in [2] (setting [11]), 0%; in [3] (setting [11]), 0%; in [4] (setting [11]), 0%; in [5] (setting [11]), 0%; in assay [6] (setting [11]), 14%. The “%Inh” value in assay [7] (setting [11]) is 7%; in assay [8] (setting [11]), 0%; in assay [9] (setting [11]), 0%; in [10] (setting [11]), 4%.

Turning to `COc1ccc(Nc2nccc(-c3cccc(NC(=O)c4cc5cc(F)ccc5[nH]4)c3)n2)cc1` [GSK1229782], the “%Inh” value is given as 84% in assay [1] (setting [11]); 0% in assay [2] (setting [11]); 16% in assay [3] (setting [11]); 0% in assay [4] (setting [11]); 52% in [5] (setting [11]); 36% in [6] (setting [11]). The “%Inh” value in [7] (setting [11]) is recorded as 47%; in [8] (setting [11]), 33%; in assay [9] (setting [11]) it was 22%; in assay [10] (setting [11]) it was 35%.

Turning to `Cn1ccc2ncnc(Oc3ccc(Nc4nc5ccccc5[nH]4)cc3)c21`, the “%Inh” value in [1] (setting [11]), in [2] (setting [11]), in assay [3] (setting [11]), in assay [4] (setting [11]), in assay [5] (setting [11]) and in assay [6] (setting [11]) was 0% in each case. Also, the “%Inh” value in assay [7] (setting [11]) came to 0%; in [8] (setting [11]), 100%; in [9] (setting [11]) it was 0%; in assay [10] (setting [11]) it was 0%.

In the case of `Cn1ccc2ncnc(Oc3ccc(NC(=O)Nc4ccccc4)cc3)c21`, the “%Inh” value in [1] (setting [11]) turned out to be 3%; in [2] (setting [11]) it was 0%; in assay [3] (setting [11]), 0%; in [4] (setting [11]), 0%; in [5] (setting [11]), 4%; in assay [6] (setting [11]) it was 0%. For the same molecule, the “%Inh” value turned out to be 15% in [7] (setting [11]), 0% in assay [8] (setting [11]), 0% in assay [9] (setting [11]) and 0% in assay [10] (setting [11]).

Values taken from paper PMC5540273 (PLoS ONE, 2017).
